These results are taken from PubChem BioAssay (Tox21).

Each structure is given as a SMILES string. Results filed as inconclusive are left out. The source made the active and inactive calls. Calls come from the whole dose curve; as a rule, active = well fitted activation curve with a large enough effect in the repeat runs; inconclusive = weak or mixed curves; inactive = flat fitted curve, though single readings scatter.
% is set by controls: 0 for no effect and ±100 for the full control effect; potency is the fitted concentration of half-maximal effect.

This experiment is described as follows: A CellTox Green Cytotoxicity Assay to monitor cytotoxicity in HepG2 cells - 32 hour (AID 1224883). Note: nearly all actives have a fitted effect of over 50% in size. The conditions noted are these: CellTox Green fluorescence; series mostly up to 76.8 µM; cytotoxicity increase: at the top concentration. Put shortly:
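Measurements at 0, 8, 16, 24, 32 and 40 h of treatment captured CellTox Green fluorescence in HepG2 cells that had been co-plated with reagent and preincubated 5 h at 37 C/5% CO2.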
Turning to `CCOC(=O)c1ccccc1S(=O)(=O)NC(=O)Nc1nc(Cl)cc(OC)n1`, the “cytotoxicity increase” value is -9.4% (inactive).

For `COc1cccc2c1C(=O)c1c(O)c3c(c(O)c1C2=O)C[C@@](O)(C(=O)CO)CC3OC1CC(N2CCOC(OC)C2)C(O)C(C)O1` (some centres not stated), the Potency was 0.0425 µM (active).

In the case of `CCOP(=S)(OCC)OC(Cl)C(Cl)(Cl)Cl` (configuration not stated), the “cytotoxicity increase” value was 17.6% (inactive).

Consider `CC(Cc1ccc(C(C)(C)C)cc1)CN1C[C@@H](C)O[C@@H](C)C1` (some centres not stated), for which the Potency is 49 µM (active).

Turning to `O=[N+]([O-])c1cc(Cl)ccc1Cl`, the “cytotoxicity increase” value is -14.1% (inactive).

With `COC(=O)N(C(=O)N1CO[C@@]2(C(=O)OC)Cc3cc(Cl)ccc3C2=N1)c1ccc(OC(F)(F)F)cc1`, the “cytotoxicity increase” value was -1.04% (inactive).

Take `COc1ccc(OC)c(C=O)c1`: the “cytotoxicity increase” value is 0.79% (inactive).

Regarding `ClC1=C(Cl)C2(Cl)C3C(Cl)C=CC3C1(Cl)C2(Cl)Cl` (configuration not stated), the Potency was 54.9 µM (active).

For `CCCCCCCCc1ccc(O)cc1`, the Potency was 42.7 µM (active).

Turning to `CC(C)Oc1cccc(NC(=O)c2ccccc2C(F)(F)F)c1`, the Potency is 43.6 µM (active).

Regarding `C[C@]12CC[C@@H]3c4ccc(OC(=O)N(CCCl)CCCl)cc4CC[C@H]3[C@@H]1CC[C@@H]2O`, the “cytotoxicity increase” value is 4.2% [at 35.3 µM] (inactive).

As to `ClC1=C(Cl)[C@]2(Cl)[C@@H]3[C@@H]4C[C@@H]([C@H]5O[C@@H]45)[C@@H]3[C@@]1(Cl)C2(Cl)Cl`, the Potency is 54.9 µM (active).
